From PubChem
EphB4 ephrin blk – blocks human EphB4 binding to ephrin-B2; P54760; EphB4 LBD / TNYL-RAW-Alexa532 peptide, fluorescence polarization; hit rate 0.15% among 97,000; inhibition, % at 7 µM;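 active means inhibition above the screen-wide mean inhibition plus 3 SD, cut at about 15% in these data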;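 further: 0% = DMSO wells and 100% = excess unlabeled TNYL-RAW peptide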
HUVEC tox IL1B – HUVEC cytotoxicity counter-screen, IL-1B stimulated; HUVEC cell count loss, Hoechst imaging; AID 845; cell count reduction, % at 2 µM; hit rate 0.41% among 94,000;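 active means cell count reduction more than 3 SD above the screen-wide mean, cut at about 70% in these data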;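 further: normalized per plate to untreated control cells as the no-loss baseline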
IL1B NFkB inh – blocks IL-1B driven NFkB nuclear translocation in HUVEC cells | HUVEC IL-1B NFkB p65 nuclear translocation imaging | inhibition, % at 2 µM | hit rate 0.43% among 94,000 | AID 796;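 active means inhibition above about 30% together with a positive call from visual inspection of the well image, limit read from the data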;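 further: nuclear over cytoplasmic p65 intensity ratio measured by imaging; 0% = IL-1B stimulated DMSO wells and 100% = unstimulated DMSO wells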
IL1B NFkB pot – enhances IL-1B driven NFkB nuclear translocation; activation, % at 2 µM; hit rate 0.3% among 94,000; HUVEC IL-1B NFkB p65 nuclear translocation imaging; AID 819;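 active means activation above 40%, about the mean plus 3 SD, also judged a hit on visual image review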;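 further: percent activation is computed from the nuclear over cytoplasmic p65 intensity ratio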
Calb biofilm kill – kills Candida albicans biofilms; C. albicans biofilm + clotrimazole, Alamar Blue; inhibition, % at 6 µM; hit rate 0.14% among 85,000; AID 834;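 active means inhibition above 20%; inactive means inhibition below 20%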;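 further: preformed 24 hr biofilms exposed to compound for 48 hr; 0% = biofilm without compound and 100% = blank killed by clotrimazole plus chlorhexidine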
* hit, by the source's call; [ ] = remark or other dose. Rows were chosen to be rich in hits. Some 1.1% of all compounds tested hit in one or more screens of this group.

Screening CN1C(=O)C(C2(C#N)CCCCC2)C(=O)N(C)C1=O returned EphB4 ephrin blk -1, HUVEC tox IL1B 3, IL1B NFkB inh -48, IL1B NFkB pot 49* and Calb biofilm kill 5.
`Cc1c(N=Cc2c(O)n(Cc3ccco3)c(=O)[nH]c2=O)c(=O)n(-c2ccccc2)n1C` gave EphB4 ephrin blk 4, HUVEC tox IL1B -24, IL1B NFkB inh 9 and IL1B NFkB pot -9.
Cn1c(O)c(C(c2ccccn2)c2c(O)n(C)c(=S)[nH]c2=O)c(=O)[nH]c1=S was read as EphB4 ephrin blk -3, HUVEC tox IL1B 91*, IL1B NFkB inh -3 and IL1B NFkB pot 3.
Cc1ccc(C(=O)n2cc(CCN3CCS(=O)(=O)CC3)c3ccccc32)cc1 was read as EphB4 ephrin blk -1, HUVEC tox IL1B -17, IL1B NFkB inh -1 and IL1B NFkB pot 1.
Screening O=C(CCCOc1ccc(Cl)cc1Cl)N1CCC2(CC1)OCCO2 returned EphB4 ephrin blk 1, HUVEC tox IL1B 85*, IL1B NFkB inh 97*, IL1B NFkB pot -97 and Calb biofilm kill -9.
For CN(C)CCN=Cc1c(O)n(-c2cccc(C(F)(F)F)c2)c(=O)[nH]c1=O the results were Calb biofilm kill 4.
For C=CCN1C(=O)NC(=O)/C(=C/c2cccn2C)C1=O the results were EphB4 ephrin blk 1, HUVEC tox IL1B 2, IL1B NFkB inh 41* and IL1B NFkB pot -41.
Screening CCC(=O)N1CC(=O)Nc2ccc(F)cc2C1c1ccccc1 (stereo not given) returned EphB4 ephrin blk 2, HUVEC tox IL1B 3, IL1B NFkB inh 1, IL1B NFkB pot -1 and Calb biofilm kill 11.
For Cc1c(/C=C2/CC3C4CC=C5CC(O)CCC5(C)C4CCC3(C)C2=O)cnn1C (stereo not given) the results were EphB4 ephrin blk 0, HUVEC tox IL1B -16, IL1B NFkB inh 8, IL1B NFkB pot -8 and Calb biofilm kill 4.
O=C1CN(C(=O)CN2CCCCC2)C(c2ccccc2)c2cc(Br)ccc2N1 (stereo not given) was read as EphB4 ephrin blk 16*, HUVEC tox IL1B 22, IL1B NFkB inh -5, IL1B NFkB pot 5 and Calb biofilm kill -5.
CCCCn1c(O)c(C=Nc2c(C)n(C)n(-c3ccccc3)c2=O)c(=O)[nH]c1=O was read as EphB4 ephrin blk -2, HUVEC tox IL1B -46, IL1B NFkB inh -48, IL1B NFkB pot 48* and Calb biofilm kill 7.
CCOc1cccc(N2C(=O)CC(=O)NC2=O)c1 was read as EphB4 ephrin blk 17*[fluorescence artefact?], HUVEC tox IL1B -153, IL1B NFkB inh -13, IL1B NFkB pot 13 and Calb biofilm kill 4.
Screening c1ccc2cc3cc4ccccc4cc3cc2c1 returned Calb biofilm kill 14.
Screening CCOP(=O)(OCC)C(NC(C)=O)C(Cl)(Cl)Cl (stereo not given) returned EphB4 ephrin blk 8, HUVEC tox IL1B 2, IL1B NFkB inh 5, IL1B NFkB pot -5 and Calb biofilm kill 0.
